Measurements published in PubChem BioAssay (NCI).
The panel holds about 79,000 compounds, 15% with a hit somewhere; the sample as a whole holds those more often. Active and inactive are the calls of the source. Cut-off read from the data, not from the text of the source: active = growth inhibition above about 70%; inactive = the rest.

Tests used:
[1] = NCI Yeast Anticancer Drug Screen. Data for the rad50 strain (AID 155);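 note: 0% = growth of vehicle-only cultures of the same strain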; details: S. cerevisiae rad50 strain growth inhibition; at 50.0 µM; stronger effect = higher value
Procedure, shortened: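 DNA repair mutant yeast, compound exposure, growth read-out; inhibition is taken relative to vehicle.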

[2] = NCI Yeast Anticancer Drug Screen. Data for the mec2-1 strain (AID 157); details: S. cerevisiae mec2-1 strain, at 50.0 µM, stronger effect = higher value
Procedure, shortened: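 Using mec2-1 yeast: add compound, measure growth, express inhibition versus vehicle-treated cultures.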

[3] = NCI Yeast Anticancer Drug Screen. Data for the sgs1 mgt1 strain (AID 161);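 note: 0% = growth of cultures given vehicle only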; details: S. cerevisiae sgs1 mgt1 strain, at 50.0 µM, stronger effect = higher value
Procedure, shortened: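 Percent growth inhibition was derived by comparing compound-exposed mutant yeast with vehicle-exposed cultures. The strain carries alterations in DNA damage repair.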

[4] = NCI Yeast Anticancer Drug Screen. Data for the cln2 rad14 strain (AID 165);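 note: 0% = growth equal to vehicle treated cultures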; details: S. cerevisiae cln2 rad14 strain, at 50.0 µM, stronger effect = higher value
Procedure, shortened: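 Yeast strain cln2 rad14, bearing defects in cell cycle control and DNA repair, serves as the test system; values reflect growth inhibition compared with vehicle.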

[5] = NCI Yeast Anticancer Drug Screen. Data for the bub3 strain (AID 167); details: S. cerevisiae bub3 mutant strain, at 50.0 µM, stronger effect = higher value
Procedure, shortened: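 In this screen, a yeast mutant lacking normal mitotic checkpoint function is challenged with compound. Relative growth versus vehicle gives the inhibition value.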

[6] = NCI Yeast Anticancer Drug Screen. Data for the mlh1 rad18 strain (AID 175); details: S. cerevisiae mlh1 rad18 strain growth inhibition; at 50.0 µM; stronger effect = higher value
Procedure, shortened: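 Steps: expose repair-defective yeast to compound; measure growth; express inhibition against vehicle-treated controls.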

Measured: growth inhibition

C1=Nc2ccccc2/C1=C/C=C/c1ccccc1
inactive: [1] 24.6% | [2] 31.6% | [3] 28.3% | [4] 10.2% | [5] 41.5% | [6] 21.8%

O=C=Nc1ccc(Cl)c(Cl)c1
inactive: [1] -19.9% | [2] -29.4% | [3] -43% | [4] -9.1% | [5] -13.7% | [6] -19.1%

COC(=O)C12OCC34C(CC5C(C)=C(O)C(=O)CC5(C)C3C(O)C1O)OC(=O)C(OC(C)=O)C24 (stereo unspecified)
inactive: [2] 69.5%
active: [1] 81.5% | [3] 80.5% | [4] 79.3% | [5] 79% | [6] 84.2%

COc1ccc(C(O)c2ccc(OC)cc2)cc1
inactive: [1] -10.8% | [2] -16.6% | [3] -23.9% | [4] 10.1% | [5] -22.3% | [6] -7.6%

CC1CCOC(C)(Cc2ccccc2)O1 (stereo unspecified)
inactive: [1] -2.8% | [2] -3.05% | [3] -6.9% | [4] -58.8% | [5] -18.1% | [6] -10.9%

COc1ccc(C)cc1NC(=S)NC(=O)c1cccc2ccccc12
inactive: [1] -38.6% | [2] 12.9% | [3] 9.85% | [4] -61.1% | [5] 40% | [6] -1.55%

O=C(O)C(c1ccccc1)C(O)C1CCCC1 (stereo unspecified)
inactive: [1] -2.9% | [2] -11.1% | [3] 1.05% | [4] -10.8% | [5] -7.3% | [6] -4.45%

O=C(/C=C/c1ccc(O)cc1)c1ccc(O)cc1
inactive: [1] -30% | [2] -13.7% | [3] -37.8% | [4] 0.15% | [5] -2.9% | [6] -20.6%

N/C(=N\OC(=O)NC(Cl)=C(Cl)Cl)c1ccc(Cl)cc1
inactive: [1] -18.9% | [2] -34.4% | [3] 7.4% | [4] 16.7% | [5] -13.9% | [6] -7.95%

O=[N+]([O-])c1ccc(-c2cccc3ccccc23)c([N+](=O)[O-])c1
inactive: [1] 15.7% | [2] 34.9% | [3] 17.1% | [4] 15.9% | [5] 33.5% | [6] 21.1%

CCN(CC)CCSc1nnc(-c2cc(OC)c(OC)c(OC)c2)o1
inactive: [1] 32.5% | [2] 1.1% | [3] -21.1% | [4] 14.8% | [5] 4.2% | [6] -9.85%

COC(=O)c1c(C)c(C)cc(C)c1C
inactive: [1] -0.9% | [2] -13.2% | [3] -4.1% | [4] 11.7% | [5] -7.1% | [6] -9.5%

Cn1nnnc1/C(=C/c1ccccc1)C(=O)O
inactive: [1] 12.9% | [2] -0.15% | [3] 0.1% | [4] -18.9% | [5] 12.1% | [6] 12.2%

CC(SSc1ccc(C(C)(C)C)cc1)c1ccccc1 (stereo unspecified)
inactive: [1] 9.25% | [2] -14.2% | [3] -11.1% | [4] -35.4% | [5] 10.2% | [6] -1.4%

C[Si](C)(C)Oc1cc(N=NNC2=CC(=O)c3ccccc3C2=O)c(O)c2ccccc12
inactive: [1] -0.1% | [2] 2.2% | [3] -11.8% | [4] -24% | [5] 7.6% | [6] 5.15%

Clc1ccc2nc(/C=C/c3ccccc3)cnc2c1
inactive: [1] 14.6% | [2] 11.2% | [3] 13.3% | [4] 8.9% | [5] 14.1% | [6] 22.5%

COc1ccc(-c2c(C#N)c(N)nc(C)c2-c2ccccc2)cc1
inactive: [1] -26.4% | [2] -10.8% | [3] -6.85% | [4] -24.6% | [5] -5.65% | [6] 16.9%

COC(=O)c1nnn(-c2ccccc2C(C)C)c1C(=O)c1ccccc1
inactive: [1] 7% | [2] -8.85% | [3] -0.9% | [4] -5.75% | [5] -21.4% | [6] 24.5%

COC(=O)C1OC(O[C@H]2CC[C@]3(C)[C@H]4CC=C5[C@@H]6CC(C)(C)CC[C@]6(C(=O)OC)CC[C@@]5(C)[C@]4(C)CC[C@H]3C2(C)C)C(O)C(O)C1O (stereo partly specified)
inactive: [1] 5.45% | [2] -8.4% | [3] 2.05% | [4] 5.85% | [5] 23.6% | [6] 15.1%

N#Cc1c(-c2ccccc2)c(-c2ccccc2)cc2c(=O)c3ccc(Cl)cc3[nH]c12
inactive: [1] -27.3% | [2] 3.25% | [3] -2.9% | [4] 12.4% | [5] 7.2% | [6] 2.4%

Nc1cc(C(F)(F)F)ccc1F
inactive: [1] 2.5% | [2] -13.8% | [3] -9% | [4] -5.6% | [5] 6.65% | [6] 27.4%

C/C(=N\NC(=S)N1CCN(c2ccccn2)CC1)c1cccc2cccnc12
inactive: [1] 13.4% | [2] -21.1% | [3] -18.9% | [4] 2.4% | [5] 1.4% | [6] -0.25%

NC(CCC(N)C(=O)O)C(=O)O (stereo unspecified)
inactive: [1] -25.4% | [2] -20.6% | [3] -25.2% | [4] -13.5% | [5] -13.1% | [6] -18.1%

Cc1cc[n+](CC(=O)CC(O)(C(F)(F)F)C(F)(F)F)cc1
inactive: [1] -9% | [2] 5.7% | [3] 15.2% | [4] -4.1% | [5] -6.95% | [6] -1.6%

CCN1CC(O)c2cc(N=NC(N)=O)c(O)cc21 (stereo unspecified)
inactive: [1] -3.3% | [2] 14.9% | [3] 3.1% | [4] -8.85% | [5] 3.85% | [6] 23%

CCOC(=O)C1=C(OC(OCC)C([Se]c2ccccc2)C(C)C)CCC1 (stereo unspecified)
inactive: [1] 65.8% | [2] 33.5% | [3] 65.2% | [4] 42.2% | [5] 58.6% | [6] 51%

O=[N+]([O-])c1ccc(/C=N/Nc2cnnc(Cl)c2Cl)cc1
inactive: [1] -0.6% | [2] 1.75% | [3] -1.95% | [4] -33% | [5] 2.45% | [6] 1.65%

CCCCCC(C)(O)CCCCC
inactive: [1] 0.15% | [2] 1.75% | [3] 1.7% | [4] 11.7% | [5] 18.3% | [6] 12%

CCCCN(CC)CCNc1cc(C)nc(/N=C(\N)Nc2ccc(Cl)c(Cl)c2)n1
inactive: [4] 29.1%
active: [1] 95.8% | [2] 85% | [3] 96.3% | [5] 76.5% | [6] 92.5%

CSCC1CC(c2ccc(Cl)cc2)=NO1 (stereo unspecified)
inactive: [1] 27.8% | [2] 6.8% | [3] 1.05% | [4] -1.4% | [5] 0.45% | [6] 32.6%

Cc1cc2c(C)nn(Cc3ccccc3Cl)c2c(C#N)c1C
inactive: [1] 32.5% | [2] -1.6% | [3] 43% | [4] 23.9% | [5] 26.9% | [6] 44.4%

CC(=O)CC(=O)OC1CCCC(C)C1 (stereo unspecified)
inactive: [1] -9.55% | [2] 1% | [3] -17.9% | [4] -39.4% | [5] -22.8% | [6] -15.2%

Brc1ccc2oc3ccccc3c2c1
inactive: [1] 24.4% | [2] -2.45% | [3] 18.4% | [4] -5.5% | [5] 6.75% | [6] 24.8%

CCCCCCCCCCCCCCCOc1ccc2ccccc2c1
inactive: [1] -11.4% | [2] 8.2% | [3] -5.8% | [4] -27.7% | [5] -7.05% | [6] -35.1%

COc1ccc(C(C)c2cc(OC)c(OC)cc2OC)cc1 (stereo unspecified)
inactive: [1] 17.6% | [2] 10.8% | [3] 25.6% | [4] -29.2% | [5] 44.2% | [6] 37.8%

COc1ccc2c(c1)CCC(OS(=O)(=O)CC13CCC(CC1=O)C3(C)C)C2=O (stereo unspecified)
inactive: [1] -9.15% | [2] 5% | [3] -15.2% | [4] -10.7% | [5] -21.9% | [6] -0.45%

O=C1OC(=O)C2(Cl)C3C=CC(C3)C12 (stereo unspecified)
inactive: [1] 9.3% | [2] -8.15% | [3] -15.6% | [4] -72.6% | [5] -16.3% | [6] 4.8%

CC(C)C1C(O)C23CCC4C(C)(CO)CCCC4(C)C2CC13 (stereo unspecified)
inactive: [1] -7.15% | [2] -6.85% | [3] -22.6% | [4] -15.4% | [5] -24.1% | [6] -8.75%

CC(O)C(=O)N(CCO)CCO (stereo unspecified)
inactive: [1] -5.4% | [2] -21.9% | [3] -13.4% | [4] -35.8% | [5] 3.5% | [6] 10.3%

CCCCCCCCCCCCCCCCCC
inactive: [1] -9.7% | [2] -6.9% | [3] -16.2% | [4] 6.7% | [5] 0.25% | [6] -2.15%

CCOC(=O)C1CCC2c3[nH]c4ccccc4c3CCN2C1=O (stereo unspecified)
inactive: [1] -25.3% | [2] -39.8% | [3] -8.65% | [4] 1.6% | [5] 31.1% | [6] -20.9%
